Potency data for 106 molecules are collected here from PubChem BioAssay AID1030 (National Center for Advancing Translational Sciences (NCATS), 2008).

Molecules are shown by their SMILES. Hit rate of the full screen: of about 220,000 compounds, about 16,000 (7.3%) were called active. Entries that show only a call come without a potency. Not shown: some 25% with an inconclusive outcome. Calls follow the shape of the dose curve; as a rule, active = well fitted inhibition curve with a large enough effect (not every such curve was filed as active); inconclusive = small, poorly fitted or top-dose-only effect, or another doubt; inactive = no such curve, though single readings can be large or run the other way. This excerpt belongs to a sample that is enriched for actives.
Potency is read from the fitted curve at half-maximal effect.

This experiment deals with Aldehyde dehydrogenase 1A1 (Homo sapiens) (UniProt P00352). Put plainly: qHTS Assay for Inhibitors of Aldehyde Dehydrogenase 1 (ALDH1A1). Conditions: Purified ALDH1A1, NADH fluorescence, propionaldehyde substrate; series mostly up to 75.3 µM.
Chain of Aldehyde dehydrogenase 1A1 (Homo sapiens) (P00352 whole entry, looked up): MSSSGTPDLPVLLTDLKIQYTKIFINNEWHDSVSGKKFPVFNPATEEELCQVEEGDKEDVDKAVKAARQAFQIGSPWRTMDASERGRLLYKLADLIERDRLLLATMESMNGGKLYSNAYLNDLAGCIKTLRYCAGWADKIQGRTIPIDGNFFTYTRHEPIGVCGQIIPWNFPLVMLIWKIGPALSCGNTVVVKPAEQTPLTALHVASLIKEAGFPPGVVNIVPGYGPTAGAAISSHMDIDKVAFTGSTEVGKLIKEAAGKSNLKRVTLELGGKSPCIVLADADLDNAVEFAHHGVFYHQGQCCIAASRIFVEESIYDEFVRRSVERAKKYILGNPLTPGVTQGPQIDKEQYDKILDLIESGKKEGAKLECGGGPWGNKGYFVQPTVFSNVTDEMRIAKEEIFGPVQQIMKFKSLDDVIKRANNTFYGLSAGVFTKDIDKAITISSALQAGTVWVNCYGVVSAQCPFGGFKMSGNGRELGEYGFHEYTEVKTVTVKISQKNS
On to `Cn1c(N)cc(-c2ccc(F)cc2)c(C#N)c1=O`, for which the Potency result was “inactive”. As for `CC(C)C(=O)Nc1oc(-c2ccccc2)cc1C#N`, the Potency result was “inactive”. Then `COc1cccc(-n2c(SCC(=O)c3c[nH]c4ccccc34)nc3ccccc3c2=O)c1`, with “inactive”; and `CNC(=O)CN1C(=O)c2ccccc2S1(=O)=O`, with “inactive”. With `O=C(Nc1ccccc1N1CCCCC1)c1cccc(F)c1`, the Potency result is “inactive”. For the molecule `Cc1ccc(S(=O)(=O)N/N=C\c2cc3c(cc2[N+](=O)[O-])OCO3)cc1`, the Potency is 1.26 µM (active). In the case of `Cc1cc(C)cc(C(=O)N(CCc2ccccc2)C2=CC3CCC(C2)N3C)c1` (stereo unspecified) it was “inactive”; in that of `CCc1nnc(NS(=O)(=O)c2ccc(NC(=S)NC(=O)c3cccs3)cc2)s1`, 25.1 µM (active). With `COc1ccc(Br)c2c1C(=O)CC2`, the Potency entry was “inactive”. Turning to `O=C(OCc1ccccc1F)c1ccc2c(c1)OCCO2`, the Potency entry was “inactive”.

With `COc1cc(/C=N/NC(=S)Nc2cccnc2)cc(OC)c1O`, the Potency result was “inactive”. Then `CCOc1ccc(CN(Cc2ccco2)C(c2cccs2)c2nnnn2C(C)(C)C)cc1` (stereo unspecified), with “inactive”; and `Cn1cnnc1SCC(=O)NNC(=O)COc1ccc(Br)cc1`, with “inactive”. In the case of `COC(=O)c1ccc(NC(=O)c2cc(Cl)ccc2OC)cc1` it was “inactive”.

Regarding `COc1cc(C(=S)N2CCOCC2)cc(OC)c1OC(=O)c1cc([N+](=O)[O-])c(C)c([N+](=O)[O-])c1`, the Potency result was “inactive”.

Consider `Cn1c(-c2ccccc2)c[n+]2c1CCCCC2`, for which the Potency result was “inactive”. In the case of `Clc1ccc2nc(CSc3ccccc3)cn2c1`, the Potency entry was “inactive”. Then `CCOC(=O)c1c(NC(C)=O)sc2c(O)c(Br)ccc12`, with “inactive”. In the case of `Cc1cc(O)ccc1-c1cnc2ccccc2n1` it was 28.2 µM (active). Then `CC1CCCC(NC(=O)c2cccc(N3CCCC3=O)c2)C1C` (stereo unspecified), with “inactive”; and `COc1ccc(-c2ccc(OC(=O)NC3CCS(=O)(=O)C3)cc2)cc1` (stereo unspecified), with “inactive”; and `Cc1cc(C)nc(N2CCC(C(=O)Nc3ccc4c(c3)OCCO4)CC2)n1`, with “inactive”. On to `CS(=O)(=O)N1CCN(c2ccc(C(=O)NC3C4CC5CC(C4)CC3C5)cc2[N+](=O)[O-])CC1` (stereo unspecified), for which the Potency is 14.1 µM (active).

Regarding `COc1ccc(NC(=S)Nc2ccccc2Cl)cn1`, the Potency entry is “inactive”. Regarding `O=C(CSc1nc(-c2ccco2)cc(C(F)(F)F)n1)N1CCc2ccccc2C1`, the Potency is 11.2 µM (active). Take `CCCCN(C(=O)c1ccc(OC(F)(F)F)cc1)c1c(N)n(CCC)c(=O)[nH]c1=O`: the Potency entry is “inactive”. Take `COc1cc(NC(=O)CN(C)S(=O)(=O)c2ccc3nc(C)sc3c2)cc(OC)c1`: the Potency result is “inactive”. In the case of `CC(NC(=O)Nc1ccc2c(c1)OCO2)c1ccncc1` (stereo unspecified) it was “inactive”. In the case of `C=CCN1C(=O)C(O)(CC(=O)c2ccc(Cl)cc2)c2ccccc21` (stereo unspecified) it was 0.447 µM (active); in that of `CCOC(=O)N1CCN(C(=O)CN(c2ccc(C)c(C)c2)S(=O)(=O)c2ccccc2)CC1`, “inactive”; in that of `COc1cccc(/C=N/NC(=O)c2cccc([N+](=O)[O-])c2)c1OS(=O)(=O)c1ccc(C)cc1`, “inactive”. Then `O=C(CN1CCN(C/C=C/c2ccccc2)CC1)Nc1ccc(F)cc1F`, with “inactive”; and `COc1ccc(CCNC(=O)CSc2nnc3ccc(-c4ccncc4)nn23)cc1`, with “inactive”; and `CCCCN=C1C([N+](=O)[O-])=CC=C2C1=NC1(CCCCC1)N2O`, with 1.41 µM (active). `O=C(CN1C(=O)c2ccccc2S1(=O)=O)N1CCc2ccccc21`: the Potency entry is “inactive”. As for `Cn1nnnc1-c1cc(Cl)cc(Cl)c1`, the Potency result is “inactive”.

For the molecule `CCOc1cc(/C=C2/N=C(c3ccc(C(C)(C)C)cc3)OC2=O)cc(Cl)c1OS(C)(=O)=O`, the Potency is 22.4 µM (active).

Take `O=C(CC1CCCCC1)NCc1ccco1`: the Potency result was “inactive”.

For `COc1ccccc1NC(=O)CSc1nnc(Cn2nnc(-c3ccccc3)n2)n1-c1ccccc1`, the Potency was 2.82 µM (active). In the case of `COc1cc(/C=N/N=C(\N)c2nonc2N)cc(OC)c1OC` it was “inactive”; in that of `Oc1ccc(N2CCN(C(=S)NCc3ccccc3)CC2)cc1`, 20 µM (active); in that of `COc1ccccc1OCc1ccc(C(=O)N2CCN(C)CC2)o1`, “inactive”.

In the case of `CN(C)C(=O)CSc1n[nH]c(-c2ccco2)n1`, the Potency result is “inactive”.

`CCCCN(CC)C(=O)c1ccc2c(c1)OCO2`: the Potency entry was “inactive”.

As to `CCCC(=O)Nc1cc(OCC)c(NC(=O)NC2CCCCC2)cc1OCC`, the Potency entry was “inactive”.

For `CC1COc2ccccc2N1C(=O)c1cccnc1Cl` (stereo unspecified), the Potency result is “inactive”. Regarding `O=C(CC1CCCCC1)NCc1ccc(F)cc1`, the Potency entry was “inactive”. In the case of `COCCn1c(=S)[nH]c2cc(C(=O)NCCc3ccc(OC)c(OC)c3)ccc2c1=O` it was “inactive”; in that of `CCOC(=O)C1CCN(C(=O)C2(NC(=O)Nc3cccc(F)c3)CCCCC2)CC1`, “inactive”; in that of `Cc1ccc(OCC(=O)N2CCN(C(=O)c3cccnc3)CC2)cc1`, “inactive”.

For the molecule `COc1ccc(NC(=O)c2cc3nc(-c4ccccc4)cc(C)n3n2)cc1OC`, the Potency entry was “inactive”. For the molecule `Cc1cccc(C)c1NC(=O)CNC(=O)Cc1ccc(Br)cc1`, the Potency entry is “inactive”.

In the case of `Cc1[nH]c2ccccc2c1SCC(=O)Nc1nccs1`, the Potency entry was “inactive”. Then `Cc1onc(C(=O)NCc2ccc(F)cc2)c1[N+](=O)[O-]`, with “inactive”. Then `OC1CCCN(c2ncnc3c2nnn3Cc2c(F)cccc2Cl)C1` (stereo unspecified), with 7.94 µM (active). In the case of `c1ccc(Cc2cc[n+](Cc3ccccc3)cc2)cc1` it was “inactive”. Take `O=C(CSc1ncn[nH]1)Nc1ccnc2ccccc12`: the Potency was 22.4 µM (active).

Take `CCOC(=O)C1(Cc2cccc(OC)c2)CCN(Cc2csc(C(C)=O)c2)CC1`: the Potency result was “inactive”.

As to `O=C(NNC(=S)NC1CCCCC1)c1ccccc1Cl`, the Potency result was “inactive”. In the case of `CCC(C)(C)NC(=O)CN(C(=O)C(=O)Nc1ccc2c(c1)OCCO2)C(C)(C)CC` it was “inactive”; in that of `Cc1ccc(SC(C)C(=O)NCc2ccc(F)cc2)cc1` (stereo unspecified), “inactive”.

Consider `Cc1ccccc1C(=O)OC1OC(=O)C(Cl)=C1Nc1ccccc1` (stereo unspecified), for which the Potency result is “inactive”. In the case of `OCCC1CN(Cc2cccc(OC3CCCC3)c2)CCN1Cc1ccsc1` (stereo unspecified) it was “inactive”; in that of `Cc1cccc(C2c3[nH]c4ccccc4c3CCN2C(=O)c2cc(-c3cccn3C)n[nH]2)n1` (stereo unspecified), “inactive”.

`Cc1c(C(=O)Nc2cccc(Cl)c2)cn2c(nc3ccccc32)c1C#N`: the Potency entry was “inactive”. For the molecule `CCCCSc1nc2ccccc2[nH]1`, the Potency result was “inactive”. In the case of `C=CCc1cccc2cc(C(=O)Nc3ccc(NC(C)=O)cc3)c(=O)oc12` it was “inactive”; in that of `CCc1ccc(Oc2nc([N+](=O)[O-])nn2C)cc1`, “inactive”. In the case of `COc1cccc(N2C(=O)C3CCCN3C2c2ccc(F)cc2)c1` (stereo unspecified) it was “inactive”; in that of `O=[N+]([O-])c1cc(Cl)cc(/C=N/NC(=S)Nc2cc(S(=O)(=O)N3CCOCC3)ccc2Cl)c1O`, 0.178 µM (active). Then `COc1cc(/C=N/O)ccc1OCc1ccc([N+](=O)[O-])cc1`, with “inactive”; and `Cc1ccc(S(=O)(=O)CC(=O)Nc2c(C)n(C)n(-c3ccccc3)c2=O)cc1`, with “inactive”; and `CCCSc1nsc(N)n1`, with 20 µM (active). As for `COC(=O)C1=C(C)NC(=O)CC1c1ccccc1OC` (stereo unspecified), the Potency entry is “inactive”. In the case of `CCOCCCNC(=O)C(=O)NCCCOCC` it was “inactive”; in that of `CCN(CC)CCN(C(=O)c1cccc([N+](=O)[O-])c1)c1nc2ccc(OC)cc2s1`, “inactive”; in that of `CCOC(=O)c1sc(NC(=O)c2ccncc2)nc1C`, “inactive”. Then `Cn1c(=N)n(CC(O)c2cccs2)c2ccccc21` (stereo unspecified), with “inactive”. Turning to `CS(=O)(=O)c1ccc2nc(NC(=O)C3C4C=CC(C4)C3C(=O)O)sc2c1` (stereo unspecified), the Potency was 5.62 µM (active).

Take `CNC(=O)C(=O)N/N=C/c1ccccn1`: the Potency entry was “inactive”.

As to `CCc1ccc(CN2C(=O)c3ccccc3C2C(=O)NCC2CCCO2)cc1` (stereo unspecified), the Potency result is “inactive”. In the case of `COc1ccc(CCNC(=O)Cn2c(=O)n(CC3CCCO3)c(=O)c3ccccc32)cc1OC` (stereo unspecified) it was “inactive”; in that of `Cc1ccc(NNC(=O)c2c(F)cccc2Cl)cc1Cl`, “inactive”; in that of `COc1ccc(-n2nc(C(=O)Nc3cc(OC)c(OC)c(OC)c3)c3ccccc3c2=O)c(OC)c1`, “inactive”. In the case of `O=C(CC(NC(=O)c1ccccc1)c1ccccc1)Nc1ccc(F)c(F)c1` (stereo unspecified) it was “inactive”; in that of `Cc1ccc(S(=O)(=O)N(C)C)cc1NC(=O)COC(=O)C1COc2ccccc2O1` (stereo unspecified), “inactive”; in that of `COCOc1cc(OC)ccc1C(=O)/C=C/c1ccc([N+](=O)[O-])cc1`, “inactive”. Then `COc1ccc(CS(=O)/C(Cl)=C(/Cl)C(=O)Nc2ccc(OC)nc2)cc1` (stereo unspecified), with 8.91 µM (active); and `O=C(Nc1cccc(OCC(=O)N2CCOCC2)c1)C1CCCCC1`, with “inactive”. Take `CCOc1ccc(NC(=O)CSc2ncnc3c2sc2ccccc23)cc1`: the Potency result is “inactive”.

Consider `COc1cc(NC(=O)c2cc([N+](=O)[O-])ccc2Br)ccc1NC(=O)c1ccco1`, for which the Potency result was “inactive”. In the case of `Cc1cc(C)cc(N(CC(=O)NCCSCc2ccco2)S(C)(=O)=O)c1` it was “inactive”; in that of `CCN(CC(=O)NCCc1ccccc1)S(=O)(=O)c1ccccc1`, 35.5 µM (active). Then `COc1ccc(/C(O)=C2/C(=O)C(=O)N(CCCN(C)C)C2c2ccccc2)cc1OC` (stereo unspecified), with “inactive”; and `O=C(Cc1c[nH]c2ccccc12)OCCOC(=O)Cc1c[nH]c2ccccc12`, with 17.8 µM (active). As to `CCc1nnc(NC(=O)CSc2nc3c(c(=O)n2-c2ccccc2OC)SCC3)s1`, the Potency was 22.4 µM (active). For the molecule `COc1ccc2nc(NC(=O)[C@@H]3CCCN3C(=O)c3cccs3)sc2c1`, the Potency result is “inactive”.

For `Cc1cc(C)n2nc(SCC(=O)NC(=O)NCc3ccco3)nc2n1`, the Potency result was “inactive”.

`Cc1ccc(N2C(=O)CC(Sc3ncn[nH]3)C2=O)cc1` (stereo unspecified): the Potency is 11.2 µM (active). Then `O=C(NNS(=O)(=O)c1ccccc1C(F)(F)F)c1cc2ncc(C(F)(F)F)cc2s1`, with “inactive”. In the case of `COCCNC(=O)c1ccccc1NS(=O)(=O)c1ccc(C)c([N+](=O)[O-])c1`, the Potency result was “inactive”. In the case of `COCCCNC(=O)c1c(F)c(F)c(F)c(F)c1F` it was “inactive”. Then `O=C(Nc1ccc(CSc2ccccc2)cc1)c1ccc(CN2CCOCC2)cc1`, with “inactive”; and `CCNc1ccc(C(=O)OCC(=O)N2c3ccccc3NC(=O)C2(C)C)cc1[N+](=O)[O-]`, with 11.2 µM (active). In the case of `Cc1ccc2c(c1)C1CN(C)CCC1N2C(=S)Nc1ccc(OC(F)F)cc1` (stereo unspecified) it was “inactive”; in that of `Cc1ccc(C)c(-n2cc(CN3CCN(C(=O)c4ncn[nH]4)CC3)c(-c3ccccc3)n2)c1`, “inactive”.
